# The campaign covered roughly 63,000 compounds. About 1,100 (1.7%) were called active. This excerpt belongs to a sample that is enriched for actives. Measured potencies and affinities stand elsewhere. Values without a mark were called inactive. Rule as the data show it: active = cytotoxicity above about 50%; inactive = the rest.
# Test: HPDE-C7 pancreatic duct cell viability loss – fluorescence, HTS (AID 430);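 also: cells exposed to compound for 48 hours before viability readout; 0% = vehicle and 100% = reference cytotoxic drug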
# Conditions: HPDE-C7 pancreatic duct cells viability, at 10 µM, stronger effect = higher value
row,SMILES,cytotoxicity
1,Cc1cc(C)nc(-n2nc(C)cc2NC(=O)c2ccc(Br)o2)n1,25.7%
2,Cc1cc(C(=O)Nc2sc3c(c2C#N)CCC3)no1,53.5% (active)
3,Cc1ccc(S(=O)(=O)CCC(=O)OCC(=O)Nc2cc(C)on2)cc1,-14.2%
4,CCSc1nc(C)c(CC)c(C)c1C(N)=O,1.9%
5,CCOc1ccc(-c2[nH]ncc2Oc2ccccc2OC)c(O)c1,65.8% (active)
6,CCCCn1c2nc3ccccc3nc2c2c(=O)n(C(C)CC)cnc21 (stereo not drawn),-10.4%
7,OC(Cn1ccnc1)c1ccc(Cl)cc1Cl (stereo not drawn),-4.5%
8,COC(=O)c1[nH]c2cc(OC)ccc2c1NC(=O)CCN1CCN(Cc2ccc3c(c2)OCO3)CC1,-20.7%
9,O=C(CCCC(=O)N(CC(=O)NC1CCCC1)C1CCCC1)Nc1ccccn1,-20.8%
10,COc1cccc(C2=CC(c3ccccc3)n3nnnc3N2)c1 (stereo not drawn),53.7% (active)
11,COc1ccccc1-c1nc(-c2cccc(C)c2)no1,9.9%
12,Cc1cc(=O)oc2cc(OCC3CC(c4ccc(N(C)C)cc4)=NO3)ccc12 (stereo not drawn),-19%
13,Cc1c(C(=O)O)[nH]c2c1C(=O)CC(c1ccccc1)C2 (stereo not drawn),-12.1%
14,Cc1cccc(N2CCN(c3cccc(C)c3)C2c2cccnc2)c1,52.6% (active)
15,N#CC1=C(N)NC(SCC(=O)Nc2ccccc2)=C(C#N)C12CCCC2,1.6%
16,Cc1ccc2cc(CN(Cc3cccs3)C(=O)c3ccco3)c3nnnn3c2c1C,22.1%
17,CN1CCN(C(CNS(=O)(=O)c2ccc(Cl)cc2)c2cccnc2)CC1 (stereo not drawn),2.1%
18,CCC1(COC(NC(=O)c2cccnc2)(C(F)(F)F)C(F)(F)F)COC1,-0.9%
19,Cc1c(NC(=O)Nc2ccc(Cl)cc2)c(=O)n(-c2ccccc2)n1C,-19.8%
20,CCOC(=O)c1[nH]nc(C(=O)c2ccc(Br)cc2)c1O,-10.7%

row,SMILES,cytotoxicity
1,COc1ccc(OC)c(Nc2nc(-c3sc(N)nc3C)cs2)c1,34.5%
2,CCOC(=O)c1ccc(NC(=O)Cn2nnc3ccccc32)cc1,3.7%
3,O=S(=O)(c1ccc2ccccc2c1)N(CC(O)CN1CCOCC1)c1ccccc1 (stereo not drawn),-8%
4,O=c1c2ccccc2nc(-c2ccccc2)n1CCCn1ccnc1,-10.6%
5,COC(=O)C1=C(C)N(c2ccc(F)c(Cl)c2)C(=O)C1,-5.3%
6,COC(=O)c1ccc(C(=O)OC)nc1,-18.5%
7,CCn1c(COc2ccc3c(c2)OCO3)nnc1SCC(=O)c1ccccc1,-1.4%
8,CCn1c(CNC(=O)C(C)(C)C)nc2ccccc21,-1.1%
9,COCCn1c(C)cc(C(=O)COC(=O)CCc2ccc(S(=O)(=O)N3CCOCC3)cc2)c1C,-9.3%
10,O=C(c1cc2cc(Cl)ccc2oc1=O)N1CCCC1,-1.3%
11,CCOC(=O)c1cccc(S(=O)(=O)N(CCO)Cc2cc3cc(OC)c(OC)cc3[nH]c2=O)c1,-19.4%
12,CCOc1cc(C(=O)N2CCc3cc(OC)c(OC)cc3C2)ccc1OC(F)F,82.5% (active)
13,Cc1ccc(O)c(Sc2cc(C)ccc2O)c1,52.6% (active)
14,CCOCCCN1CC(C(=O)NCCc2ccccc2)CC1=O (stereo not drawn),-5.3%
15,CC1CN(C2CCCCC2)c2nc3c(c(=O)[nH]c(=O)n3C)n2C1 (stereo not drawn),-2%
16,c1cncc(Nc2nc(-c3ccncc3)cs2)c1,-3.1%
17,CCOC(=O)COc1ccc(S(=O)(=O)NCCC2=CCCCC2)cc1,50.3% (active)
18,CSC1=NCCN1C(=O)c1cccs1,2%
19,CC(CN1CCOCC1)OC(=O)c1ccc2c(c1)OCCO2 (stereo not drawn),4.5%
20,N#CCC(=O)N1CCn2c1nc1ccccc12,-11.2%

row,SMILES,cytotoxicity
1,Cn1c(C(=O)OCC(=O)NCc2cccs2)cc2sccc21,9.4%
2,CN(C)CC(C(=O)c1ccccc1)c1ccccc1 (stereo not drawn),103% (active)
3,Cc1ccc(S(=O)(=O)Nc2ccc3c(c2)nc2n3CCN(Cc3ccccc3)C2)cc1,10.2%
4,CCOc1ccccc1C1CC(=O)NC2=C1C(=O)CC(C)(C)C2 (stereo not drawn),9.7%
5,Cc1ccc(C)c(N2CCN(C(=O)C3CCN(c4nc(C)cc(C)n4)CC3)CC2)c1,11.3%
6,Cc1c(Cl)cccc1NC(=O)CC(C(=O)O)C1CCCO1 (stereo not drawn),7.8%
7,Cc1ccc(-c2noc(COc3ccccc3C)n2)cc1,-19.6%
8,Cc1ccc2c(c1)c1c(n2CC(O)Cn2c(C)nc3ccccc32)C(=O)CCC1 (stereo not drawn),-12.3%
9,C=CCn1c(O)c(C2=c3ccccc3=NC2=O)s/c1=N/c1nccs1,-2.6%
10,CCOc1ccc(S(=O)(=O)Nc2cc(OC)ccc2OC)cc1,73.1% (active)
11,Oc1ccccc1C1Nc2cccc3cccc(c23)N1,-21.5%
12,COc1cccc(-c2noc(CCC(=O)Nc3cccnc3)n2)c1,2%
13,COCCNC(=O)c1c(N)n(CCCn2ccnc2)c2nc3ccccc3nc12,7%
14,Cc1cc(C)n(S(=O)(=O)Cc2ccccc2)n1,-8.3%
15,O=C(O)CCC(=O)c1ccc2c(c1)OCCO2,0%
16,O=C(CN(C1CCCCC1)S(=O)(=O)c1ccc(Cl)cc1)NCc1ccncc1,-8.9%
17,Cc1ccc(Cn2c(=O)c3ccccc3n3c(CCC(=O)O)nnc23)cc1,23%
18,Cc1cc(N2CCN(C/C=C/c3ccccc3)CC2)n2ncnc2n1,-6.5%
